Source: PMC7862700, “An all-to-all approach to the identification of sequence-specific readers for epigenetic DNA modifications on cytosine”

molecular target: T1, EHF (Homo sapiens, UniProt Q9NZC4 1-300); test: DAPPL (digital affinity profiling via proximity ligation, sequencing); 10 mM Tris-HCl pH 7.5, 50 mM NaCl, 1 mM DTT, 4% glycerol, room temperature, 30 min; GST-TFs on glutathione beads, 16-mer random dsDNA library, 0.1% formaldehyde crosslink after washing; high values mean tight binding; conditions: protein: recombinant; tags: N-terminal GST; dsDNA, one strand shown
T1 sequence: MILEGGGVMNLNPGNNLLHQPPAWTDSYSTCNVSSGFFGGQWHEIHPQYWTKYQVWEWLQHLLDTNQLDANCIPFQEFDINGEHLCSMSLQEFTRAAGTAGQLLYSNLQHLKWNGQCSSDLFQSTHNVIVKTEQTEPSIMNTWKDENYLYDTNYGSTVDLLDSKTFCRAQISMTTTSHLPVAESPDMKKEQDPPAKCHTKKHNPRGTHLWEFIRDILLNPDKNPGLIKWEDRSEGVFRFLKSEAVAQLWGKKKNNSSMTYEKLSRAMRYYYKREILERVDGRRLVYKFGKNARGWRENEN
How it was run: (§1)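 Pools of DNA-barcoded human transcription factors, expressed in yeast as GST fusions on glutathione beads and combined with a tag-only sample, were incubated with 200 nmole of a 16-mer random double-stranded DNA library. Incubation took 30 min at room temperature in Tris/NaCl/DTT/glycerol buffer and was followed by washing, 0.1% formaldehyde crosslinking, proximity ligation (BsaI/T4 ligase, 1 h, 37 °C), PCR amplification and sequencing on an Illumina NextSeq500. Binding signal is the ratio of a hexamer's read frequency for a factor to its frequency for the tag-only sample.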

Compared with ACCTAG, GCTAAG is higher in binding signal: 1.04 fold enrichment (6-mer frequency, TF over GST control) for the first, 1.05 fold enrichment (6-mer frequency, TF over GST control) for the second.

First: GATTTA
Second: TGAATC
The binding signal of the first is higher: 1.11 fold enrichment (6-mer frequency, TF over GST control) for the first, 1.04 fold enrichment (6-mer frequency, TF over GST control) for the second.

Compared with GCTAGT, AGATCT is lower in binding signal: 1.08 fold enrichment (6-mer frequency, TF over GST control) for the first, 1.04 fold enrichment (6-mer frequency, TF over GST control) for the second.

Compared with AGCTAG, CTTAAG is higher in binding signal: 1.02 fold enrichment (6-mer frequency, TF over GST control) for the first, 1.1 fold enrichment (6-mer frequency, TF over GST control) for the second.

Going from TAAAGG to TGATTA, the binding signal falls from 1.12 fold enrichment (6-mer frequency, TF over GST control) to 1.11 fold enrichment (6-mer frequency, TF over GST control).

Compared with TAGATA, CCCCAG is lower in binding signal: 1.06 fold enrichment (6-mer frequency, TF over GST control) for the first, 1 fold enrichment (6-mer frequency, TF over GST control) for the second.

First: TGATAG
Second: GTTCGC
The binding signal of the first is lower: 1.01 fold enrichment (6-mer frequency, TF over GST control) for the first, 1.05 fold enrichment (6-mer frequency, TF over GST control) for the second.

Compared with TTAGAT, TTGCCA is lower in binding signal: 1.13 fold enrichment (6-mer frequency, TF over GST control) for the first, 1.12 fold enrichment (6-mer frequency, TF over GST control) for the second.

Going from ATAAGT to TCTAGA, the binding signal rises from 1.04 fold enrichment (6-mer frequency, TF over GST control) to 1.11 fold enrichment (6-mer frequency, TF over GST control).

Going from CTAGCC to TAGACT, the binding signal rises from 1 fold enrichment (6-mer frequency, TF over GST control) to 1.04 fold enrichment (6-mer frequency, TF over GST control).

Compared with TTAAGA, GCTGGT is higher in binding signal: 1.05 fold enrichment (6-mer frequency, TF over GST control) for the first, 1.2 fold enrichment (6-mer frequency, TF over GST control) for the second.

First: CGTTTA
Second: CGTCTG
The binding signal of the first is lower: 1.06 fold enrichment (6-mer frequency, TF over GST control) for the first, 1.07 fold enrichment (6-mer frequency, TF over GST control) for the second.

With CATGCG the binding signal was 1.06 fold enrichment (6-mer frequency, TF over GST control).

molecular target: SPI1 (Homo sapiens, UniProt P17947 1-270); test: as above; conditions: protein: recombinant; tags: N-terminal GST; dsDNA, one strand shown
How it was run: as §1

Compared with ACCTAG, ATAAGA is higher in binding signal: 1.02 fold enrichment (6-mer frequency, TF over GST control) for the first, 1.13 fold enrichment (6-mer frequency, TF over GST control) for the second.

First: TGAATC
Second: GATCTA
The binding signal of the first is higher: 1.11 fold enrichment (6-mer frequency, TF over GST control) for the first, 1 fold enrichment (6-mer frequency, TF over GST control) for the second.

Going from GCTAGT to AGCTAG, the binding signal falls from 1.13 fold enrichment (6-mer frequency, TF over GST control) to 1.08 fold enrichment (6-mer frequency, TF over GST control).

First: CTTAAG
Second: TAAAGG
The binding signal of the first is lower: 1 fold enrichment (6-mer frequency, TF over GST control) for the first, 1.03 fold enrichment (6-mer frequency, TF over GST control) for the second.

First: AGTCTC
Second: CCCCAG
The binding signal of the first is higher: 1.07 fold enrichment (6-mer frequency, TF over GST control) for the first, 1.04 fold enrichment (6-mer frequency, TF over GST control) for the second.

TGATAG and GCCCGA are the same in binding signal: 1.01 fold enrichment (6-mer frequency, TF over GST control) for the first, 1.01 fold enrichment (6-mer frequency, TF over GST control) for the second.

Going from GTTCGC to GGATCT, the binding signal falls from 1.04 fold enrichment (6-mer frequency, TF over GST control) to 1.02 fold enrichment (6-mer frequency, TF over GST control).

Compared with TTGCCA, TCAATC is lower in binding signal: 1.07 fold enrichment (6-mer frequency, TF over GST control) for the first, 1.06 fold enrichment (6-mer frequency, TF over GST control) for the second.

First: ATAAGT
Second: CTAGCC
The binding signal of the first is lower: 1 fold enrichment (6-mer frequency, TF over GST control) for the first, 1.1 fold enrichment (6-mer frequency, TF over GST control) for the second.

First: TAGACT
Second: TTAAGA
The binding signal of the first is lower: 1 fold enrichment (6-mer frequency, TF over GST control) for the first, 1.03 fold enrichment (6-mer frequency, TF over GST control) for the second.

First: GCTGGT
Second: CGTTTA
The binding signal of the first is higher: 1.19 fold enrichment (6-mer frequency, TF over GST control) for the first, 1.06 fold enrichment (6-mer frequency, TF over GST control) for the second.

In the case of CGTCTG, the binding signal was 1.06 fold enrichment (6-mer frequency, TF over GST control).

molecular target: SPIB (Homo sapiens, UniProt Q01892 1-262); test: as above; conditions: protein: recombinant; tags: N-terminal GST; dsDNA, one strand shown
Sequence (Q01892 whole entry): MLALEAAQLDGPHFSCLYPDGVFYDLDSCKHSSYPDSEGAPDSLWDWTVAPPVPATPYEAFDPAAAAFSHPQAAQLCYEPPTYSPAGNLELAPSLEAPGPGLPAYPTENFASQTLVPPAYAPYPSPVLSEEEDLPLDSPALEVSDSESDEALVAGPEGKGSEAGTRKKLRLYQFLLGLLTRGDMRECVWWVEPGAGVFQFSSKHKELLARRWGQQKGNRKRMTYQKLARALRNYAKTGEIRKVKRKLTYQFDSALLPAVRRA
How it was run: as §1

First: TGGATA
Second: ATAAGA
The binding signal of the first is higher: 1.12 fold enrichment (6-mer frequency, TF over GST control) for the first, 1.04 fold enrichment (6-mer frequency, TF over GST control) for the second.

First: TGAATC
Second: GATCTA
The binding signal of the first is lower: 1.04 fold enrichment (6-mer frequency, TF over GST control) for the first, 1.06 fold enrichment (6-mer frequency, TF over GST control) for the second.

Compared with GCTAGT, CTTAAG is higher in binding signal: 1.09 fold enrichment (6-mer frequency, TF over GST control) for the first, 1.11 fold enrichment (6-mer frequency, TF over GST control) for the second.

Compared with TAAAGG, TGATTA is higher in binding signal: 1.03 fold enrichment (6-mer frequency, TF over GST control) for the first, 1.07 fold enrichment (6-mer frequency, TF over GST control) for the second.

First: TAGATA
Second: TCGAGC
The binding signal of the first is lower: 1.05 fold enrichment (6-mer frequency, TF over GST control) for the first, 1.1 fold enrichment (6-mer frequency, TF over GST control) for the second.

Compared with TGATAG, GTTCGC is higher in binding signal: 1.05 fold enrichment (6-mer frequency, TF over GST control) for the first, 1.11 fold enrichment (6-mer frequency, TF over GST control) for the second.

Going from GGATCT to TTAGAT, the binding signal rises from 1.02 fold enrichment (6-mer frequency, TF over GST control) to 1.05 fold enrichment (6-mer frequency, TF over GST control).

Compared with TTGCCA, TCAATC is higher in binding signal: 1.02 fold enrichment (6-mer frequency, TF over GST control) for the first, 1.04 fold enrichment (6-mer frequency, TF over GST control) for the second.

Compared with CTAGCC, TTAAGA is higher in binding signal: 1.02 fold enrichment (6-mer frequency, TF over GST control) for the first, 1.07 fold enrichment (6-mer frequency, TF over GST control) for the second.

Compared with GCTGGT, CGTTTA is lower in binding signal: 1.18 fold enrichment (6-mer frequency, TF over GST control) for the first, 1.11 fold enrichment (6-mer frequency, TF over GST control) for the second.

First: GATCAA
Second: CGTCTG
The binding signal of the first is lower: 1.03 fold enrichment (6-mer frequency, TF over GST control) for the first, 1.18 fold enrichment (6-mer frequency, TF over GST control) for the second.

molecular target: T2, ELK3 (Homo sapiens, UniProt P41970 1-407); test: as above; conditions: protein: recombinant; tags: N-terminal GST; dsDNA, one strand shown
T2 sequence: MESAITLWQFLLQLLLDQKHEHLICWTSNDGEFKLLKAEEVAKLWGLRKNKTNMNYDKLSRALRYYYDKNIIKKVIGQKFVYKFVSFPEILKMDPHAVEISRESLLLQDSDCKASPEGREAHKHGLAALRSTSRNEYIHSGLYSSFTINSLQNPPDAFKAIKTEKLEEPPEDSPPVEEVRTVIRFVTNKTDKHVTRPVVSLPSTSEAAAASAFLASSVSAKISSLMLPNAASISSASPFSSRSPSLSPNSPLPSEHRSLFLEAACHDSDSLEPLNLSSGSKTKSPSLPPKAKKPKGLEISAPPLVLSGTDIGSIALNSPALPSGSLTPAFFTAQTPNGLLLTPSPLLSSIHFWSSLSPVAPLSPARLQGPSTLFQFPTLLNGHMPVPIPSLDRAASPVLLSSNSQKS
How it was run: as §1

First: GATTTA
Second: ATAAGA
The binding signal of the first is lower: 1.08 fold enrichment (6-mer frequency, TF over GST control) for the first, 1.13 fold enrichment (6-mer frequency, TF over GST control) for the second.

Compared with CTAGAA, GATCTA is higher in binding signal: 1.09 fold enrichment (6-mer frequency, TF over GST control) for the first, 1.12 fold enrichment (6-mer frequency, TF over GST control) for the second.

Compared with GCTAGT, AGATCT is lower in binding signal: 1.11 fold enrichment (6-mer frequency, TF over GST control) for the first, 1.07 fold enrichment (6-mer frequency, TF over GST control) for the second.

Going from AGCTAG to TAAGGG, the binding signal rises from 1 fold enrichment (6-mer frequency, TF over GST control) to 1.04 fold enrichment (6-mer frequency, TF over GST control).

First: CTTAAG
Second: TAAAGG
The binding signal of the first is lower: 1.03 fold enrichment (6-mer frequency, TF over GST control) for the first, 1.1 fold enrichment (6-mer frequency, TF over GST control) for the second.

AGTCTC and TGAAGA are the same in binding signal: 1.03 fold enrichment (6-mer frequency, TF over GST control) for the first, 1.03 fold enrichment (6-mer frequency, TF over GST control) for the second.

First: TGATTA
Second: TAGATA
The binding signal of the first is higher: 1.07 fold enrichment (6-mer frequency, TF over GST control) for the first, 1.02 fold enrichment (6-mer frequency, TF over GST control) for the second.

First: TCGAGC
Second: TGATAG
The binding signal of the first is lower: 1.01 fold enrichment (6-mer frequency, TF over GST control) for the first, 1.09 fold enrichment (6-mer frequency, TF over GST control) for the second.

First: TTAGAT
Second: TTGCCA
The binding signal of the first is higher: 1.09 fold enrichment (6-mer frequency, TF over GST control) for the first, 1.05 fold enrichment (6-mer frequency, TF over GST control) for the second.

Going from ATAAGT to TCTAGA, the binding signal rises from 1.09 fold enrichment (6-mer frequency, TF over GST control) to 1.18 fold enrichment (6-mer frequency, TF over GST control).

First: CTAGCC
Second: TTAAGA
The binding signal of the first is higher: 1.1 fold enrichment (6-mer frequency, TF over GST control) for the first, 1.02 fold enrichment (6-mer frequency, TF over GST control) for the second.

Compared with GCTGGT, CGTTTA is lower in binding signal: 1.19 fold enrichment (6-mer frequency, TF over GST control) for the first, 1.12 fold enrichment (6-mer frequency, TF over GST control) for the second.

Compared with GATCAA, CGTCTG is lower in binding signal: 1.09 fold enrichment (6-mer frequency, TF over GST control) for the first, 1.05 fold enrichment (6-mer frequency, TF over GST control) for the second.
